Inconclusive results are not listed. Calls of active or inactive are those of the source. How the source made its calls, unless noted: active means hit-call score of the fitted dose curve at least 0.9, where 1 is the maximum; inconclusive means response in the unintended direction; inactive means score below 0.9.
Experiments:
[1] = target: human Peroxisome Proliferator-activated Receptor alpha (PPARa), PPARA (gene 5465) (UniProt Q07869); experiment: ATG_PPARa_TRANS: Attagene TRANS-FACTORIAL HepG2 Assay for human Peroxisome Proliferator-activated Receptor alpha (PPARa) (AID 2283001);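 on AC50: potency for gain of reporter signal over DMSO so agonist or activator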
Method in brief: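 Measures transcriptional activity of an exogenous chimeric PPARa-Gal4 protein in transiently transfected HepG2 cells after 24 h dosing. Reporter mRNA quantified via RT-PCR and capillary electrophoresis; DMSO served as negative control.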

[2] = target: human Peroxisome Proliferator-activated Receptor delta (PPARd), PPARD (gene 5467) (UniProt Q03181); experiment: ATG_PPARd_TRANS: Attagene TRANS-FACTORIAL HepG2 Assay for human Peroxisome Proliferator-activated Receptor delta (PPARd) (AID 2283002)
Method in brief: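 HepG2 cells transiently transfected with GAL4-UAS multiplexed reporter units driven by exogenous chimeric NR-GAL4 proteins; 24 h compound exposure. Reporter mRNA measured by RT-PCR, 6-FAM primer extension, HpaI digestion and capillary electrophoresis; gain of signal fitted relative to DMSO.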

[3] = target: Peroxisome proliferator-activated receptor gamma (Homo sapiens) (UniProt P37231); experiment: ATG_PPARg_TRANS: Attagene TRANS-FACTORIAL HepG2 Assay for human Peroxisome Proliferator-activated Receptor-gamma (PPARg) (AID 2283007)
Method in brief: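 HepG2 cells transiently transfected with multiplexed GAL4-UAS reporter units and exogenous chimeric NR-Gal4 proteins; reporter mRNA quantified after 24 h compound exposure by RT-PCR, fluorescent labelling, HpaI digestion and capillary electrophoresis; gain-of-signal fitted versus DMSO baseline.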

[4] = target: Nuclear receptor subfamily 1 group I member 2 (Homo sapiens) (UniProt O75469); experiment: ATG_PXR_TRANS: Attagene TRANS-FACTORIAL HepG2 Assay for human Pregnane X Receptor (PXR) (AID 2283008)
Method in brief: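 HepG2 cells transiently transfected with multiple reporter units, here a PXR-GAL4 chimera driving a GAL4-UAS reporter; 24 h compound exposure. Reporter mRNA measured by RT-PCR, FAM labelling and capillary electrophoresis; gain of signal fitted against DMSO baseline.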

[5] = target: Retinoic acid receptor RXR-alpha (Homo sapiens) (UniProt P19793); experiment: ATG_RXRa_TRANS: Attagene TRANS-FACTORIAL HepG2 Assay for human Retinoid X Receptor alpha (RXRa) (AID 2283012)
Method in brief: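 HepG2 cells transiently transfected with multiplexed GAL4-UAS reporter units and chimeric NR-GAL4 fusions, dosed 24 h. Reporter mRNA measured by RT-PCR, FAM labelling, HpaI digestion and capillary electrophoresis; gain-of-signal fitted relative to DMSO baseline.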

[6] = target: human Retinoid X Receptor beta (RXRb), RXRB (gene 6257) (UniProt P28702); experiment: ATG_RXRb_TRANS: Attagene TRANS-FACTORIAL HepG2 Assay for human Retinoid X Receptor beta (RXRb) (AID 2283013)
Method in brief: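 HepG2 cells transiently transfected with multiplexed reporter units driven by GAL4-UAS and exogenous chimeric NR-Gal4 proteins; treated 24 h. Reporter mRNA measured by RT-PCR, 6-FAM labelling and capillary electrophoresis; gain-of-signal fitted versus DMSO baseline.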

[7] = target: human RAR-related Orphan Receptor beta (RORb), RORB (gene 6096) (UniProt Q92753); experiment: ATG_RORb_TRANS: Attagene TRANS-FACTORIAL HepG2 Assay for human RAR-related Orphan Receptor beta (RORb) (AID 2283010)
Method in brief: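 HepG2 cells were transiently transfected with multiplexed GAL4-UAS reporter units expressing chimeric nuclear receptor–GAL4 proteins, then dosed for 24 h. Reporter mRNA was quantified by RT-PCR with fluorescent labelling and capillary electrophoresis; gain of signal was fitted relative to DMSO.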

[8] = target: human Thyroid Receptor alpha (THRa1), THRA (gene 7067) (UniProt P10827); experiment: ATG_THRa1_TRANS: Attagene TRANS-FACTORIAL HepG2 Assay for human Thyroid Receptor alpha (THRa1) (AID 2283014)
Method in brief: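 HepG2 cells transiently transfected with multiplexed GAL4-UAS reporter units for exogenous chimeric THRa1-Gal4; reporter mRNA measured 24 h after dosing by RT-PCR, 6-FAM labelling, HpaI digestion and capillary electrophoresis. Gain-of-signal fitted versus DMSO baseline.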

[9] = target: human RAR-related Orphan Receptor gamma (RORg), RORC (gene 6097) (UniProt P51449); experiment: ATG_RORg_TRANS: Attagene TRANS-FACTORIAL HepG2 Assay for human RAR-related Orphan Receptor gamma (RORg) (AID 2283011)
Method in brief: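 Readout: reporter transcript induction (RT-PCR, fluorescent primer extension, capillary electrophoresis) after 24 h compound exposure of transiently transfected HepG2 cells carrying a RORg-Gal4 chimera and GAL4-UAS reporters; DMSO served as baseline, with increasing signal fitted.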

[10] = read-out: Intercellular Adhesion Molecule 1 (ICAM1), ICAM1 (gene 3383); experiment: BSK_3C_ICAM1: BioMAP Diversity Plus: 3C Assay for Intercellular Adhesion Molecule 1 (ICAM1) Biomarker Activity (AID 2283003; active means hit-call score of the fitted dose curve at least 0.9, where 1 is the maximum; inactive means score below 0.9); conditions: primary human endothelial cells (HUVEC); actives raise or lower the signal
Method in brief: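 Primary human umbilical vein endothelial cells in the BioMAP 3C system were exposed to chemicals for 24 h, then ICAM-1 was quantified by ELISA. Activity was fitted bidirectionally against the DMSO negative control baseline.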

[11] = BSK_3C_Proliferation: Cell Proliferation Assessment in the BioMAP Diversity Plus: 3C Assay (AID 2283006; active means hit-call score of the fitted dose curve at least 0.9, where 1 is the maximum; inactive means score below 0.9); conditions: primary human endothelial cells (HUVEC)
Method in brief: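 Human umbilical vein endothelial cells were grown sub-confluent and exposed to chemical for 48 h, then fixed with 10% TCA and stained with 0.1% sulforhodamine B; absorbance at 560 nm gave relative cell number, fitted bidirectionally against DMSO baseline.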

[12] = read-out: Interleukin-1 alpha (IL1a), IL1A (gene 3552); experiment: BSK_BE3C_IL1a: BioMAP Diversity Plus: BE3C Assay for Interleukin-1 alpha (IL1a) Biomarker Activity (AID 2283016; active means hit-call score of the fitted dose curve at least 0.9, where 1 is the maximum; inactive means score below 0.9); conditions: primary human bronchial epithelial cells; actives raise or lower the signal
Method in brief: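 Human primary bronchial epithelial cells (BE3C system) were dosed with compound and IL-1a measured by ELISA 24 h later. Activity was fitted bidirectionally against DMSO baseline; cytotoxicity was tracked in parallel cultures by SRB total-protein staining.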

[13] = read-out: Monocyte Chemoattractant Protein-1 (MCP1), CCL2 (gene 6347); experiment: BSK_3C_MCP1: BioMAP Diversity Plus: 3C Assay for Monocyte Chemoattractant Protein-1 (MCP1) Biomarker Activity (AID 2283017; active means hit-call score of the fitted dose curve at least 0.9, where 1 is the maximum; inactive means score below 0.9); conditions: primary human endothelial cells (HUVEC); actives raise or lower the signal
Method in brief: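 Primary human umbilical vein endothelial cells (3C system) were exposed to test chemical for 24 h, after which MCP-1 was quantified by ELISA. Activity was fitted bidirectionally against DMSO as negative control and baseline.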

[14] = read-out: Monocyte Chemoattractant Protein-1 (MCP1), CCL2 (gene 6347); experiment: BSK_4H_MCP1: BioMAP Diversity Plus: 4H Assay for Monocyte Chemoattractant Protein-1 (MCP1) Biomarker Activity (AID 2283018; active means hit-call score of the fitted dose curve at least 0.9, where 1 is the maximum; inactive means score below 0.9); conditions: primary human endothelial cells (HUVEC); actives raise or lower the signal
Method in brief: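 Human umbilical vein endothelial cells (4H system) dosed with chemical; MCP-1 measured by ELISA 24 h after dosing. Bidirectional curve fitting against DMSO negative control as baseline; parallel SRB total-protein staining tracks overt cytotoxicity.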

[15] = read-out: Human Leukocyte Antigen - DR isotype (HLADR), HLA-DRA (gene 3122); experiment: BSK_3C_HLADR: BioMAP Diversity Plus: 3C Assay for Human Leukocyte Antigen - DR isotype (HLADR) Biomarker Activity (AID 2283019; active means hit-call score of the fitted dose curve at least 0.9, where 1 is the maximum; inactive means score below 0.9;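 further: ELISA of cell-surface HLA-DR on HUVEC 24 h after dosing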); conditions: primary human endothelial cells (HUVEC); actives raise or lower the signal
Method in brief: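 Primary human umbilical vein endothelial cells (3C system) were dosed with compound and cell-surface HLA-DR was quantified by ELISA at 24 h. Activity was fitted bidirectionally against DMSO as negative control and baseline.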

[16] = read-out: Interleukin-8 (IL8), CXCL8 (gene 3576); experiment: BSK_3C_IL8: BioMAP Diversity Plus: 3C Assay for Interleukin-8 (IL8) Biomarker Activity (AID 2283020; active means hit-call score of the fitted dose curve at least 0.9, where 1 is the maximum; inactive means score below 0.9); conditions: primary human endothelial cells (HUVEC); actives raise or lower the signal
Method in brief: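 Primary human umbilical vein endothelial cells (3C system) were exposed to test chemical for 24 h, then IL-8 was quantified by ELISA. Responses were fitted bidirectionally against DMSO vehicle as baseline.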

[17] = read-out: Monokine induced gamma interferon (MIG), CXCL9 (gene 4283); experiment: BSK_3C_MIG: BioMAP Diversity Plus: 3C Assay for Monokine induced gamma interferon (MIG) Biomarker Activity (AID 2283021; active means hit-call score of the fitted dose curve at least 0.9, where 1 is the maximum; inactive means score below 0.9); conditions: primary human endothelial cells (HUVEC); actives raise or lower the signal
Method in brief: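 Primary human umbilical vein endothelial cells in the 3C system were exposed to chemical for 24 h, after which MIG was quantified by ELISA. Activity was fitted bidirectionally against DMSO as negative control and baseline.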

[18] = target: human Retinoic Acid Receptor beta (RARb), RARB (gene 5915) (UniProt P10826); experiment: ATG_RARb_TRANS: Attagene TRANS-FACTORIAL HepG2 Assay for human Retinoic Acid Receptor beta (AID 2283004)
Method in brief: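 HepG2 cells transiently transfected with multiplexed GAL4-UAS reporter units expressing chimeric NR–Gal4 fusions; 24 h compound exposure. Reporter mRNA quantified by RT-PCR, 6-FAM labelling, HpaI digestion and capillary electrophoresis; gain-of-signal fitted against DMSO baseline.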

[19] = target: Retinoic acid receptor alpha (Homo sapiens) (UniProt P10276); experiment: ATG_RARa_TRANS: Attagene TRANS-FACTORIAL HepG2 Assay for human Retinoic Acid Receptor alpha (RARa) (AID 2283005)
Method in brief: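 HepG2 transiently transfected with multiplex GAL4-UAS reporter units including a human RARa–GAL4 chimera; 24 h compound exposure. Reporter mRNA quantified by RT-PCR, 6-FAM labeling and capillary electrophoresis; gain of signal versus DMSO.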

Measured: AC50

Sequence of human Peroxisome Proliferator-activated Receptor alpha (PPARa), PPARA (gene 5465) (Q07869 whole entry, looked up, the tested form may be a part): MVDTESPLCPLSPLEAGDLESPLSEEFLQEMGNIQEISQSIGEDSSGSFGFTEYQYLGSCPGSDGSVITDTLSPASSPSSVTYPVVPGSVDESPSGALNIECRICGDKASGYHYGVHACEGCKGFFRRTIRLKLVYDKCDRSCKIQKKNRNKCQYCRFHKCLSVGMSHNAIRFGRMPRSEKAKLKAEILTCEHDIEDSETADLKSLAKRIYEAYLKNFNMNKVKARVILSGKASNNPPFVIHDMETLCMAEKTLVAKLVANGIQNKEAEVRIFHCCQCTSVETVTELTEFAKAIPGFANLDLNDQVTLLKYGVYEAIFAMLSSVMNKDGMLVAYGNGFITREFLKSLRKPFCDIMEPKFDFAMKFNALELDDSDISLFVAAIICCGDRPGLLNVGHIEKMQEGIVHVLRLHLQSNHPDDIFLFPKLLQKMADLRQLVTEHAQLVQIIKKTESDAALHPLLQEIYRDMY
Sequence of human RAR-related Orphan Receptor gamma (RORg), RORC (gene 6097) (P51449 whole entry, looked up, the tested form may be a part): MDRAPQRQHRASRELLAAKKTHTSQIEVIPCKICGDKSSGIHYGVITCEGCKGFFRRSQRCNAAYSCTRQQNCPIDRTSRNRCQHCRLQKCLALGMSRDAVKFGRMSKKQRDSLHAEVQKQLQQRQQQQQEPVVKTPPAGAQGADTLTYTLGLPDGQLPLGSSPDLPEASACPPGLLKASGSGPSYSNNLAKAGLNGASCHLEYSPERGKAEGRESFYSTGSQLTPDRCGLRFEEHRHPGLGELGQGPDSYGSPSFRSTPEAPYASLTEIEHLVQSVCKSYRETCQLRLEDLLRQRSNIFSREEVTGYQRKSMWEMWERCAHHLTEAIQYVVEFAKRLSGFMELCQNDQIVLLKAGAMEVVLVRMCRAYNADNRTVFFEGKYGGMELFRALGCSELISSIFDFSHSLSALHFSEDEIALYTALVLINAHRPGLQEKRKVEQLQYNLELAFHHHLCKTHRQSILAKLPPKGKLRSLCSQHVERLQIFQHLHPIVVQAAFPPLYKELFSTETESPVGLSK
Sequence of Retinoic acid receptor RXR-alpha (Homo sapiens) (P19793 whole entry, looked up, the tested form may be a part): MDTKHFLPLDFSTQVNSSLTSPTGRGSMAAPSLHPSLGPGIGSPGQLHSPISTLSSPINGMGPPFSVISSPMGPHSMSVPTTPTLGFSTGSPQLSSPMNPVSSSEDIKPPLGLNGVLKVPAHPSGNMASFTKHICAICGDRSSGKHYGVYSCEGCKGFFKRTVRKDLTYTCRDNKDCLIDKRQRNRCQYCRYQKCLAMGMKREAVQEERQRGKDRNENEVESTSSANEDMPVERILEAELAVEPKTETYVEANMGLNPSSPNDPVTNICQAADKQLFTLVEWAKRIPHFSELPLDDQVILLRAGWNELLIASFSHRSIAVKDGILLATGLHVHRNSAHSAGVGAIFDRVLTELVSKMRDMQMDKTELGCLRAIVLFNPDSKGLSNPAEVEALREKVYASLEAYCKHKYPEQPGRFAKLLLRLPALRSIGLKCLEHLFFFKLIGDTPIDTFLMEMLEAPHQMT
Sequence of Nuclear receptor subfamily 1 group I member 2 (Homo sapiens) (O75469 whole entry, looked up, the tested form may be a part): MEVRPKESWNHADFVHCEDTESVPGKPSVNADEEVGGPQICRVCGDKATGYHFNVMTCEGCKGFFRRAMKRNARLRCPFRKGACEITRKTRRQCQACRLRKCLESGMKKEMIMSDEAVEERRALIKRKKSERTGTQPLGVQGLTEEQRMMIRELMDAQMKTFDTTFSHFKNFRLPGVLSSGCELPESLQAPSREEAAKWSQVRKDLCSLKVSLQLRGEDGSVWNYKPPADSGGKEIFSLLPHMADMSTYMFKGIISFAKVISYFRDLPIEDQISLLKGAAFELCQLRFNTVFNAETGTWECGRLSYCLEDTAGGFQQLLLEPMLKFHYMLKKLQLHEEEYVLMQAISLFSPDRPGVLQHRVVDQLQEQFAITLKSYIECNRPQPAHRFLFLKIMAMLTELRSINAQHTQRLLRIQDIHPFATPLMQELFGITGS
Sequence of human Peroxisome Proliferator-activated Receptor delta (PPARd), PPARD (gene 5467) (Q03181 whole entry, looked up, the tested form may be a part): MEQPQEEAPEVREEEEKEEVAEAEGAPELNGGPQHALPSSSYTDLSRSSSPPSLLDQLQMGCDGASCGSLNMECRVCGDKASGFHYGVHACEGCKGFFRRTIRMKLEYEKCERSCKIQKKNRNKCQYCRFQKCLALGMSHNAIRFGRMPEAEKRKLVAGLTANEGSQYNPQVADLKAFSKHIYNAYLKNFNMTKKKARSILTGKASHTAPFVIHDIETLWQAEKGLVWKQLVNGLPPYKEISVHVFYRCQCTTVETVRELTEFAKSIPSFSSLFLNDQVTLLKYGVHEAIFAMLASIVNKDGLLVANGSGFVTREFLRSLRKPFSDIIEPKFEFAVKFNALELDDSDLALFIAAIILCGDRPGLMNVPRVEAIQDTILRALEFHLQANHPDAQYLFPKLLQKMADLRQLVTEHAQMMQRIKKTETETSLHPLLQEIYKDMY
Sequence of human Thyroid Receptor alpha (THRa1), THRA (gene 7067) (P10827 whole entry, looked up, the tested form may be a part): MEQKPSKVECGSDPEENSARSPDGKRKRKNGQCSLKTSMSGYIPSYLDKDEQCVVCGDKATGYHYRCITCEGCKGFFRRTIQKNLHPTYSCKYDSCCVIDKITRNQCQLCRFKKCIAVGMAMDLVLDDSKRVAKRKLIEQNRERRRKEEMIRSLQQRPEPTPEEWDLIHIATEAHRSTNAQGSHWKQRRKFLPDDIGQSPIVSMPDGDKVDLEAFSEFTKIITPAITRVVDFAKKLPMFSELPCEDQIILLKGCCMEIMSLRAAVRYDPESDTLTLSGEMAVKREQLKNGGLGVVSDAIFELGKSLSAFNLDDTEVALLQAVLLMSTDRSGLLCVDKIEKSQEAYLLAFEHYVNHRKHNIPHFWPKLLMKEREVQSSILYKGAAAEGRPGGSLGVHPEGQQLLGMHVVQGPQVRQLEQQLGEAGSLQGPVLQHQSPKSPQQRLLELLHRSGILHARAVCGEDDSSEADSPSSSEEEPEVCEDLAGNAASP
Sequence of human RAR-related Orphan Receptor beta (RORb), RORB (gene 6096) (Q92753 whole entry, looked up, the tested form may be a part): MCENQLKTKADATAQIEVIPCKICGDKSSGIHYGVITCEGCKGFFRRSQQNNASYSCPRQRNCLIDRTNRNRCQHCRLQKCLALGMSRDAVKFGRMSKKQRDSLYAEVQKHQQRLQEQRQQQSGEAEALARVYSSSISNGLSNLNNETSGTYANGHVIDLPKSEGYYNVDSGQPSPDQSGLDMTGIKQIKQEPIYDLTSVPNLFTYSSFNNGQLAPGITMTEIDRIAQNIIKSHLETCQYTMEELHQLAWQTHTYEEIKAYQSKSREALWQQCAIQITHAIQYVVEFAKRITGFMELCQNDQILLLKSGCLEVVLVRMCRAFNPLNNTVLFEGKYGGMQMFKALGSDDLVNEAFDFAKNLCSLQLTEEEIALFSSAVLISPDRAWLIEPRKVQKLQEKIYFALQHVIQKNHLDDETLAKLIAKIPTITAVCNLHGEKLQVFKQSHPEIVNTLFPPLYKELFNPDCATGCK
Sequence of human Retinoid X Receptor beta (RXRb), RXRB (gene 6257) (P28702 whole entry, looked up, the tested form may be a part): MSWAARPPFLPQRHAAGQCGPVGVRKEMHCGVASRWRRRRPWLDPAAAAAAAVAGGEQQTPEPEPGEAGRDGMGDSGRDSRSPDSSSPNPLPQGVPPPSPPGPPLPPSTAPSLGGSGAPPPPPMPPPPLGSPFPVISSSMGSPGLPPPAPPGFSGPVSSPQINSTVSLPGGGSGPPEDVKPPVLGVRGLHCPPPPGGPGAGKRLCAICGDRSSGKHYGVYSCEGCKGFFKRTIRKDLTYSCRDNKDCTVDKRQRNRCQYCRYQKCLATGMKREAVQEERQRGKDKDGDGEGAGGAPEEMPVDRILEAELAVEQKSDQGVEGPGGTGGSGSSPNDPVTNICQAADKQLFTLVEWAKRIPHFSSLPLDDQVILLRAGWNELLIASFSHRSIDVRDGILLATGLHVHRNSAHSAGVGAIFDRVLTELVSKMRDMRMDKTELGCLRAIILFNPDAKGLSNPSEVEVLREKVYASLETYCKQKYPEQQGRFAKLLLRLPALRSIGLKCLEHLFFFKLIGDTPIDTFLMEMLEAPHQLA
Sequence of Peroxisome proliferator-activated receptor gamma (Homo sapiens) (P37231 whole entry, looked up, the tested form may be a part): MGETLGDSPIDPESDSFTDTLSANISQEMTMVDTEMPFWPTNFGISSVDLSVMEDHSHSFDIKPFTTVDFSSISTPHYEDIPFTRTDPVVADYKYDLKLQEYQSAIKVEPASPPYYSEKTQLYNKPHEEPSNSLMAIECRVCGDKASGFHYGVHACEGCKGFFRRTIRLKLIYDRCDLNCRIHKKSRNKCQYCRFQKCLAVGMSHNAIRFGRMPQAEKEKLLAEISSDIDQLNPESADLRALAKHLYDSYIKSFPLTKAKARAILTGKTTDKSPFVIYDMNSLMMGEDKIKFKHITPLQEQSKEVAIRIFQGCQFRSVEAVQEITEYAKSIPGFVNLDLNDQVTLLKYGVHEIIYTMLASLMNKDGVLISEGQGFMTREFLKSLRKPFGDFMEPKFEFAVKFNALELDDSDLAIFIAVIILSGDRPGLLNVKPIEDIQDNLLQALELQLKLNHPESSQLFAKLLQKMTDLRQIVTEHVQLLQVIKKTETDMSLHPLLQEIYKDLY
Sequence of human Retinoic Acid Receptor beta (RARb), RARB (gene 5915) (P10826 whole entry, looked up, the tested form may be a part): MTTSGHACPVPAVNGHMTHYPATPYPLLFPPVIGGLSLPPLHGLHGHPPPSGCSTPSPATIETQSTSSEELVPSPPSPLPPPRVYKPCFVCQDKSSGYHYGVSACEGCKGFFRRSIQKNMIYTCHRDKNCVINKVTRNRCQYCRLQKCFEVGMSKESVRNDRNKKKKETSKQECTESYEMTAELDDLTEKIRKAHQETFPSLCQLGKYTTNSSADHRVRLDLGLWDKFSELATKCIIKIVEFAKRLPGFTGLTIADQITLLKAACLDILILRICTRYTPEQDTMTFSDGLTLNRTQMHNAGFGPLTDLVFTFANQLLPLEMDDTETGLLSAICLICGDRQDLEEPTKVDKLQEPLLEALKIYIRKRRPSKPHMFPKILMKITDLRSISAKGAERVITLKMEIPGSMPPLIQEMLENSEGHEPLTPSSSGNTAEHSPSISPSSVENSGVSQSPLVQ

CC(C=O)Cc1ccc(C(C)C)cc1 (stereo unspecified)
inactive: [2] | [3] | [4] | [5] | [6]
active: [1] 49.1 µM

C=CC(C)(O)CCC=C(C)CCC=C(C)C (stereo unspecified)
inactive: [1] | [2]
active: [3] 32.6 µM | [4] 3.93 µM | [6] 27.3 µM

O=C(OCc1ccccc1)C(=O)OCc1ccccc1
inactive: [1] | [2] | [3] | [6]

CCCCCCCCCCCCN(CCCCCCCCCCCC)CCCCCCCCCCCC
inactive: [1] | [2] | [3] | [4] | [7] | [6] | [8]

C=C(C)C(=O)OCc1ccccc1
inactive: [1] | [2] | [3] | [4] | [5] | [6] | [8]

CCCCCCCCCCCCSC
active: [6] 100 µM
inactive: [1] | [2] | [3] | [4] | [9] | [8]

CCC/C=C/C=O
active: [3] 27.7 µM
inactive: [1] | [2] | [4] | [5]

C=CCOc1nc(OCC=C)nc(OCC=C)n1
inactive: [1] | [2] | [5] | [8]
active: [3] 61.4 µM | [4] 14.9 µM | [6] 81 µM

O=c1[nH]nnc2ccccc12
inactive: [1] | [2] | [4] | [5] | [8]

Cc1ccc2sc3cccc(C)c3c2c1
inactive: [1] | [2] | [9] | [6] | [8]

c1cc(C(c2ccc(OCC3CO3)cc2)c2ccc(OCC3CO3)cc2)ccc1OCC1CO1 (stereo unspecified)
inactive: [1] | [2] | [4] | [8]

O=C(O)COCCN1CCN(C(c2ccccc2)c2ccc(Cl)cc2)CC1 (stereo unspecified)
inactive: [1] | [2] | [4] | [8]

CC(C)(C)C(=O)c1ccccc1
inactive: [1] | [2] | [4] | [7] | [9] | [6] | [8]

Nc1cc([N+](=O)[O-])ccc1Cl
inactive: [1] | [10] | [11] | [4] | [9] | [5] | [6] | [8] | [12] | [13] | [14] | [15] | [16] | [17]
active: [3] 49.8 µM

NCCCN1CCOCC1
inactive: [1] | [2] | [6] | [8]

Cc1ncc([N+](=O)[O-])n1C
inactive: [1] | [2] | [4] | [7] | [5]
active: [6] 100 µM

C=CC(=O)OCCOCCOCC
active: [3] 17 µM | [4] 40 µM
inactive: [1] | [18] | [19] | [7] | [9] | [8]
